Results on 102 compounds are retold here after ChEMBL document CHEMBL4513216, “Probing the Open Global Health Chemical Diversity Library for Multistage-Active Starting Points for Next-Generation Antimalarials” (ACS Infect Dis, 2020).

Screen size: about 69,000 compounds; about 8,600 (12%) showed an effect of 50% or more. The sample holds strong results, similar compounds and a random draw of the others, so the mix is not that of the screen.

This assay concerns Plasmodium berghei. In words: Screen against P. berghei liver stage (PbLuc), transformed with Luciferase, at 10uM. In kind it is functional, HepG2. The settings on record: tested at 10 uM.
Turning to `CN(Cc1csc(-c2ccccc2)n1)C(=O)CCNS(C)(=O)=O`, the INHIBITION stood at -47.9%.
On to `NC(=O)C1CCN(C(=O)NCc2ccccc2-n2cccn2)C1` (configuration not stated), for which the INHIBITION amounted to 0.914%.
Then `COc1ccc(-c2noc(CN3CCc4cncnc4C3)n2)cc1`, with 40.3%; and `COc1ccc(CN2CCC[C@@H]3CN(C(=O)c4ccco4)C[C@@H]32)cc1`, with 29%; and `CC(=O)Nc1ncc(-c2ccc(C)cc2)[nH]1`, with 45.5%.
On to `CCNC(=O)Cc1n[nH]c(-c2cncc(Br)c2)n1`, for which the INHIBITION is 39.3%.
As for `Cc1cnn(C2CCCN(C(=O)c3cc[nH]n3)C2)c1` (configuration not stated), the figure is 64.6%; as for `CC(C)c1nc(-c2ccnc(N3CCNCC3)n2)no1`, 18.2%; as for `Cn1nc(N2CCCC(C(=O)Nc3nccs3)C2)ccc1=O` (configuration not stated), 21.5%.
As for `O=C(NC1CCCC1)c1cc(Sc2ncccn2)ccn1`, the figure is -48.4%; as for `OCC1CCN(Cc2cc3c(cc2Br)OCCO3)CC1`, 34.5%; as for `N[C@@H](Cc1ccccc1)c1nnc(S(=O)(=O)Cc2ccc(Cl)cc2)o1`, 15.4%.
As to `N#Cc1ccc(OC2CCN(C(=O)c3ccc(Br)o3)CC2)nc1`, the INHIBITION came out at -0.532%.
As for `CN(Cc1ncc(-c2ccccc2)o1)C1CCCN(c2cccnn2)C1` (configuration not stated), the INHIBITION came out at 43.2%.
Take `CC(C)(C)CN1CCCC12Cc1ccccc1CNC2=O` (configuration not stated): the INHIBITION is 32.5%.
Then `Cc1nc(CN2CC(CO)Oc3ccccc32)sc1C` (configuration not stated), with -10.3%; and `CC(CCNC(=O)NCCc1ccncc1)c1ccccc1` (configuration not stated), with 55.9%; and `COc1nccc(N2CC[C@H](CO)[C@@H](O)C2)c1C#N`, with -9.02%.
Then `CN1CC2(CCCN(CCOCc3ccccc3)C2)OC1=O` (configuration not stated), with 8.08%; and `CCOC(C)c1nccn1Cc1c(C)noc1C` (configuration not stated), with 3.19%; and `Cc1ccc(S(=O)(=O)N(CC(N)=O)CC(C)C)cc1C`, with -14.2%.
As for `c1cc2c(cc1CN1CC[C@H]3[C@H]1CCN3CC1CC1)OCO2`, the figure is 6.27%; as for `Cc1cnc2c(c1NCc1cccnc1)c(=O)n(C)c(=O)n2C`, 71.8%; as for `O=C(c1c[nH]nn1)N1CCN(C(c2ccccc2)C(F)(F)F)CC1` (configuration not stated), -10.9%.
`CNC(=O)[C@@H]1C[C@@H](N)CN1c1nnc(-c2ccccc2)s1`: the INHIBITION came out at 74.9%.
As for `Cc1ccc2c(n1)N(CCN(C)C)CCN(C(=O)c1ccco1)C2`, the INHIBITION was 54.4%.
As for `CCS(=O)(=O)N1C[C@@H](OCc2ccccn2)[C@@H]2OCCC[C@@H]21`, the figure is 16.6%.
Turning to `CCc1ccc(CN2CCC3(CC2)CC(N2CCN(C)CC2)CO3)cc1` (configuration not stated), the INHIBITION came out at 45.5%.
Consider `COc1ccc(NC(=O)C(C)n2cncn2)cn1` (configuration not stated), for which the INHIBITION is -33.9%.
Consider `COc1ccc2c(c1)CC(NCc1cccc(CO)c1)CC2` (configuration not stated), for which the INHIBITION was determined as 47.1%.
Then `O=C(CCc1cc2n(n1)CCCN(C(=O)c1ccncc1)C2)NC1CC1`, with 43.2%; and `Cc1cc(N2CCCC2)c(C#N)c(C)n1`, with 4.62%.
As for `Cc1cc(Cn2c(=O)c3c(C(F)(F)F)cc(C)nc3n2C)on1`, the figure is 4.81%.
Then `CCO[C@@H]1CO[C@@]2(CCCN(S(=O)(=O)c3ccccc3)C2)C1`, with 64.9%; and `Cc1ccc(-c2nc(CNCCn3cccn3)cs2)o1`, with 10.8%; and `CC(C(=O)Nc1cccc(Cl)c1)N1CCN(Cc2ncc[nH]2)CC1` (configuration not stated), with 4.52%.
Consider `CN1CCN(Cc2cn3c(n2)CN(Cc2cccc(F)c2)CC3)CC1`, for which the INHIBITION is recorded as 27.6%.
As to `Cc1nn(-c2ccccc2Cl)c(C)c1CCC(=O)O`, the INHIBITION is reported as 15.4%.
On to `O=C(Nc1ccccn1)N(CCO)Cc1ccccc1Br`, for which the INHIBITION was determined as 10.2%.
On to `Cc1noc(C)c1CN1C[C@H](OCC2CC2)[C@H]2COC[C@H]21`, for which the INHIBITION is -41%.
Then `O=C(c1ccco1)N1CCC2(CCC(=O)N2Cc2ccccc2)CC1`, with 33.4%.
As for `OC(CN1CCN(Cc2ccc(F)cc2)CC1)C1CC1` (configuration not stated), the figure is -0.113%; as for `O=C(C[C@@H]1COC[C@H]2CN(C(=O)c3ccccn3)C[C@@H]12)N1CCCC1`, 6.72%; as for `COc1ccc(OC)c(CN2CCC(c3cc(O)nc(C)n3)C2)c1` (configuration not stated), 41.2%.
With `c1c(CN2CCCC2)nc2n1CCN(C1CCOCC1)C2`, the INHIBITION is listed as 54.4%.
As for `CC(=O)N1CCCC(c2nc(N(C)C)ncc2-c2cccc(F)c2)C1` (configuration not stated), the figure is 74.9%; as for `CCNc1ncc(C(=O)N[C@H](C(N)=O)c2ccccc2)cn1`, 17.1%.
`COc1c(C2CCCN2C(=O)c2cnccn2)c(C)nn1C` (configuration not stated): the INHIBITION worked out at 5.7%.
Then `CCc1nccn1C1CCCN(C(=O)CCCc2ccccn2)C1` (configuration not stated), with -6.14%; and `CCOc1ccc(-c2c(-c3ccccc3)ncn2C2CCNC2)cn1` (configuration not stated), with 24.8%; and `CCN(CCC(=O)OC)S(=O)(=O)c1cnc2c(c1)c(C)nn2C`, with 35.1%.
Then `Cc1oncc1C(=O)N[C@@H]1CN(c2ncccn2)C[C@@H]2CCCO[C@@H]21`, with -34.7%; and `CNC(=O)COc1c(F)cc(Br)cc1C(C)=O`, with 9.04%.
As for `COc1cc(N2CCC3(CCCN3Cc3ccn(C)n3)CC2)ncn1`, the figure is 21.7%; as for `CCC(Nc1cccc(Oc2ccccn2)c1)C(N)=O` (configuration not stated), 62%.
Take `COCC(=O)N1CCC([C@@H]2C[C@H](C(F)(F)F)n3nc(C)cc3N2)CC1`: the INHIBITION came to -6.92%.
As for `CC1CCCN(Cc2coc(-c3cccc(F)c3)n2)C1` (configuration not stated), the figure is 18.6%; as for `CCCN1CCN(C(=O)CCn2cccc2)CC1`, 16.8%; as for `OCC1CCCCN1CCCNCc1cc(O)c2cc(F)ccc2n1` (configuration not stated), 25.7%.
As for `Cc1csc(CCCNC(C)CC(=O)Nc2ccc(F)cc2)n1` (configuration not stated), the figure is 40%.
Consider `Cc1nccn1-c1ccc(CNS(=O)(=O)N2CCCC(C)C2)cn1` (configuration not stated), for which the INHIBITION is 37.7%.
Consider `CC(NC(=O)COC1CCCC1)c1nc(-c2ccccc2)c[nH]1` (configuration not stated), for which the INHIBITION turned out to be -43.3%.
With `Nc1nc2c(c(NC(=O)Nc3cccc(Cl)c3)n1)CCCC2`, the INHIBITION was found to be 88.8%.
Then `Cc1ncc(C)c(N2Cc3cnn(Cc4ccc(F)cc4)c3C2)n1`, with 32.5%; and `CN(C)S(=O)(=O)NCc1cccnc1Oc1ccc(F)cc1F`, with 31.7%.
As for `NC(=O)C1CCCN(C(=O)c2cnc3c(cnn3C3CCCC3)c2)C1` (configuration not stated), the figure is 56.6%; as for `CC(NC(=O)CCn1cncn1)c1nnc2n1CCCCC2` (configuration not stated), 39.2%.
For the compound `CC(C)c1nc(CN2CCOC(Cn3cccn3)C2)no1` (configuration not stated), the INHIBITION is on record as -38.7%.
As for `Cn1cc(CN2C[C@@H]3COC[C@]3(COCC3CC3)C2)cn1`, the figure is 33.1%; as for `CC(C)n1nc(CN2CCCC2=O)c2c1CN(C(=O)c1ccno1)C2`, 27.5%.
As for `CS(=O)(=O)N1CCC(c2nnc3ccc(C(=O)N4CCCC4)cn23)C1` (configuration not stated), the figure is 40.4%; as for `Cc1cc(C(=O)N[C@H]2COC[C@@H]2N2CCOCC2)c2ccc(F)cc2n1`, 55.4%; as for `CCCn1nc(C)c(C(=O)N[C@@H]2CC[C@@H](N3CCCC3)[C@@H]2O)c1C`, 1.65%.
Then `CC(C(=O)NC1CCN(C)CC1)n1nc(C(F)(F)F)c(Cl)c1C1CC1` (configuration not stated), with 82.4%.
For `CN(C)CCNC(=O)c1cc(-c2cnc(N3CCCC3)nc2)cn1C`, the INHIBITION was found to be 63.7%.
Regarding `CC(C)=CCC1(C(=O)O)CCCN(c2cc(N)ncn2)C1` (configuration not stated), the INHIBITION is listed as 46.4%.
As for `CN(Cc1nnc2n1CCC2)C(=O)c1ccc2c(c1)OCO2`, the figure is 16.8%; as for `CCOc1cc(C)nc(N2CCN(C(=O)c3cnc[nH]3)CC2)n1`, -3.2%; as for `CCN(CC)CC1CCN(Cc2ncc(C(C)(C)C)o2)CC1`, 47.4%.
With `CC(C)(C)n1ncc2c1NC(=O)CC2c1cccs1` (configuration not stated), the INHIBITION is reported as -0.87%.
Then `CC(NC(=O)COc1ccccc1Cl)c1nnc2n1CCC2` (configuration not stated), with -40.7%; and `Cc1cnn(CCC(=O)N2C[C@@H]3CC[C@H]2CN(CC(=O)N(C)C)C3)c1`, with 38.5%; and `CS(=O)(=O)NCc1cncc2c1CCN(C(=O)c1cccnc1)C2`, with 4.57%.
Consider `Cc1ccnn1CCC(=O)N1CCCC1c1cc2cccnc2[nH]1` (configuration not stated), for which the INHIBITION is reported as 6.26%.
Then `CC(C)(N)c1nc(C(F)F)cc(=O)[nH]1`, with -4.35%.
Then `CCc1nnc(NC(=O)NCCN(C)C(=O)OC(C)(C)C)s1`, with 1.98%; and `CC(c1ccc(Cl)cc1)N1CCN(CCNS(C)(=O)=O)CC1` (configuration not stated), with 53.5%; and `CNC(=O)c1ccc(OC)c(NCc2noc(-c3ccsc3)n2)c1`, with -48.5%.
`CC(=O)N1CCN(Cc2coc(-c3cccc(F)c3)n2)CC1`: the INHIBITION worked out at -14.7%.
Then `CCCN1CCCC1c1ccc(C(=O)N2CCOCC2)s1` (configuration not stated), with 42.1%; and `CC(C)COc1ccc(C2SCC(=O)Nc3c2c(=O)[nH]n3C(C)C)cc1` (configuration not stated), with 52.4%.
Regarding `CC(=O)N1CCC(Nc2ccc(Br)cc2C#N)C1` (configuration not stated), the INHIBITION is recorded as 7.39%.
Then `O=C1NCCN(C(=O)c2cn3ccsc3n2)C1c1cccc(F)c1` (configuration not stated), with 43.6%; and `NC(=O)COc1cccc(CN2CCCC2c2ccc[nH]2)c1` (configuration not stated), with 62.6%; and `CCOCC1CN(C(=O)c2ccncn2)Cc2cnn(C)c21` (configuration not stated), with 1.48%.
On to `O=S1(=O)CCC(N(Cc2nc3ccccc3o2)Cc2cccs2)C1` (configuration not stated), for which the INHIBITION is recorded as -32.5%.
As for `CCc1cc(C(=O)N2CCCC2c2nc(O)cc(CC)n2)on1` (configuration not stated), the figure is 1.11%; as for `COc1ccc(COCC(O)CNC(=O)c2ccc(C)c(F)c2)cc1` (configuration not stated), 52.3%; as for `CN(C)C(=O)N1CC[C@@H](O)[C@@H]1Cc1ccccc1`, -14.7%.
Turning to `Cc1cnc(CN(Cc2cccc(O)c2)CC2CC2)cn1`, the INHIBITION amounted to 65.9%.
Then `COCCCN1C(=O)CC[C@H]2CN(c3nc4ccccc4s3)CC[C@H]21`, with 41.2%; and `COc1ccc2c(c1)CCCN2C(=O)CNCC1CN(C)CCO1` (configuration not stated), with -39.2%.
